Source: PubChem BioAssay AID1020 (Sanford-Burnham Center for Chemical Genomics, 2008)
Screen size: about 200,000 compounds; about 240 (0.12%) were called active. Cut-off read from the data, not from the text of the source: active = inhibition above about 50%; inactive = the rest. Shown is part of a subset that was picked to be rich in actives.

The molecules below were run on glucose-6-phosphate dehydrogenase [Leuconostoc mesenteroides] (assay: L. mesenteroides G6PDH inhibitors, counter-screen for G6PDH-coupled screening assays, biochemical, Leuconostoc mesenteroides enzyme (AID 1020)). Conditions: Purified L. mesenteroides G6PDH, diaphorase/resazurin coupled fluorescence, 45 min; at 5 µM; hits give high values.
With `CC(O)c1cccc(NC(=O)Cc2cccc3ccccc23)c1` (centres undefined) the inhibition was 0.6% (inactive). In the case of `CC(=O)n1cc([C@H]2C=C(C(=O)N3CCOCC3)O[C@@H](OCc3ccc(CO)cc3)C2)c2ccccc21`, the inhibition is reported as 13.3% (inactive). With `CCOc1ccccc1N1CCN(C(=O)COc2ccc3c(C)cc(=O)oc3c2)CC1` the inhibition was 1.2% (inactive). For `CCOC(=O)C(C)Oc1cccc2c(=O)n(CC(=O)NCCc3ccc(OC)c(OC)c3)ccc12` (centres undefined), the inhibition was 12.1% (inactive). With `Oc1c(C(c2ccccn2)N2CCOCC2)ccc2cccnc12` (centres undefined) the inhibition was 50.6% (active). In the case of `O=C(NC1CCCC1)C(NS(=O)(=O)c1ccc(Br)s1)c1ccccc1` (centres undefined), the inhibition is reported as 15.8% (inactive). In the case of `COC(=O)C1=NNC2(c3ccc(C)cc3)C(=O)N(c3cccc(C)c3C)C(=O)C12` (centres undefined), the inhibition is reported as 5.9% (inactive). For `Cc1nc2ccc(NC(=S)N3CCC(C)CC3)cc2nc1C`, the inhibition was 29.3% (inactive). With `COC(=O)c1c(NC(=O)COC(=O)[C@@H](NS(=O)(=O)c2ccccc2)C(C)C)sc2c1CCC2` the inhibition was -20.8% (inactive). In the case of `O=C(NCCN1CCOCC1)c1cc(Sc2cccc(Cl)c2)nc2ccccc12`, the inhibition is reported as -13.7% (inactive). For `CCOC(=O)c1c(C)[nH]c(C2=NNC(=NC(C)COC)SC2)c1C` (centres undefined), the inhibition was -0.8% (inactive). `COCCCNC(=O)Cn1c(=O)n(Cc2ccccc2Cl)c(=O)c2cc(OC)c(OC)cc21` was tested, and the inhibition was 4.4% (inactive). `O=C(COc1ccc(NC(=O)c2ccccc2[N+](=O)[O-])cc1)c1ccc(F)cc1` was tested, and the inhibition was 8.6% (inactive). `Cc1cc(C)c(NC(=O)C[N+](C)(C)CC(O)COc2cccc3ccccc23)c(C)c1` (centres undefined) was tested, and the inhibition was -0.6% (inactive). For `CC(C(=O)N=Nc1c(O)n(C)c2ccc(Br)cc12)n1cnc2ccccc2c1=O` (centres undefined), the inhibition was -0.8% (inactive). `CCCN(CCC)CCCNC(=O)CNC(=O)c1nn(-c2ccc(OC)cc2)c(=O)c2ccccc12` was tested, and the inhibition was 6% (inactive). For `CC[N+]1(CC)CC2=Cc3ccccc3CC2C1` (centres undefined), the inhibition was 0.9% (inactive). `CCOC(=O)/C=C/C(=O)OCC(=O)NC(c1ccccc1)c1ccccc1` was tested, and the inhibition was 9.9% (inactive). For `O=C(c1cn2ccccc2n1)N1CCc2c([nH]c3ccccc23)C1c1ccccn1` (centres undefined), the inhibition was 16.7% (inactive). In the case of `CCNC(=O)c1ccc(OCC(=O)Nc2ccc(F)cc2)c(OC)c1`, the inhibition is reported as 0% (inactive). With `O=C(N/N=C/c1ccc(OCc2ccccc2)cc1)c1ccc(O)cc1` the inhibition was 4.1% (inactive). For `O=C(/C=C/c1ccc(Cl)cc1)Nc1ccc(Br)cn1`, the inhibition was 7.2% (inactive). In the case of `CCN(CC)C(=O)Cn1cc(S(=O)(=O)CC(=O)NCc2ccc3c(c2)OCO3)c2ccccc21`, the inhibition is reported as 2.6% (inactive). `CCC1CCCCN1C(=S)Nc1ccc(SC(F)F)cc1` (centres undefined) was tested, and the inhibition was -14.7% (inactive). In the case of `CSc1ncccc1C(=O)N1CCCC(CCC(=O)NCc2ccccc2F)C1` (centres undefined), the inhibition is reported as 8.1% (inactive). In the case of `CCCCS(=O)c1snnc1C` (centres undefined), the inhibition is reported as 7.1% (inactive). `O=c1c([N+](=O)[O-])cccn1Cc1ccc(F)cc1Cl` was tested, and the inhibition was 8% (inactive). In the case of `Cc1ccc(S(=O)(=O)N(CC(=O)Nc2cccc([N+](=O)[O-])c2)Cc2ccc(Cl)cc2)cc1`, the inhibition is reported as -21.7% (inactive). For `Cc1ccc(C2=NN(C(=O)CSc3nc(N)cc(N)n3)C(c3ccco3)C2)cc1` (centres undefined), the inhibition was -0.7% (inactive). With `COc1ccccc1N=Cc1c(O)c2ccccc2oc1=O` the inhibition was 2.9% (inactive). With `CN(C(=O)CSc1nncc2ccccc12)C1CCCCC1` the inhibition was -2.2% (inactive). With `CCc1n[nH]c(=S)n1/N=C/c1c[nH]c2ccc(Br)cc12` the inhibition was -2.8% (inactive). For `COC1=CCC2([N+](=O)[O-])CN(CC(=O)O)CC1([N+](=O)[O-])C2` (centres undefined), the inhibition was -3.5% (inactive). `O=c1c2c(ncn1Cc1ccccc1)nc1n2CCC1` was tested, and the inhibition was 10.7% (inactive). `CC1CCCCN1C(=S)NCc1ccccc1` (centres undefined) was tested, and the inhibition was -13% (inactive). With `OC(c1nnc(-c2ccccc2)o1)c1cccs1` (centres undefined) the inhibition was 10.6% (inactive). In the case of `Cc1nc2scc(-c3cccs3)c2c(=O)n1N`, the inhibition is reported as 0% (inactive). With `CC(=O)Oc1cc2c(C(=O)NCCN3CCOCC3)c(C)oc2c2ccccc12` the inhibition was 51% (active). `CCCCn1c(O)c(N=NC(=O)Cn2c(C(F)(F)F)nc3ccccc32)c2ccccc21` was tested, and the inhibition was 7.1% (inactive). `O=[N+]([O-])c1ccc(NCCCO)c(C(F)(F)F)c1` was tested, and the inhibition was 1.5% (inactive). With `CCOC(=O)Cc1cc(=O)[nH]c(=O)[nH]1` the inhibition was 4.9% (inactive). In the case of `Cc1ccc(COc2ccc(C(=O)NN)cc2)cc1`, the inhibition is reported as 10.9% (inactive). With `Cc1ccc(C(=O)NC(=S)NCc2cccnc2)cc1` the inhibition was -1.6% (inactive). `CCOC(=O)C1=C(C)OC(N)=C(C#N)C1c1cncc(-c2ccc(F)cc2)c1` (centres undefined) was tested, and the inhibition was 14.8% (inactive). In the case of `OCCC1CN(Cc2cccn2-c2nccs2)CCN1CCc1ccccc1` (centres undefined), the inhibition is reported as 12.9% (inactive). `NC1=NN(c2cccc(C(=O)O)c2)C(=O)C1` was tested, and the inhibition was 19.2% (inactive). With `CCn1c(=S)[nH]c2sc3c(c2c1=O)CCCCC3` the inhibition was -4.4% (inactive). For `O=C(N/N=C/c1ccccn1)C12CC3CC(CC(C3)C1)C2`, the inhibition was 1.5% (inactive). `S=c1[nH]ccn1-c1ccc(Cl)cc1` was tested, and the inhibition was 1.9% (inactive).
